Laboratory results: PubChem BioAssay AID686964 (The Scripps Research Institute Molecular Screening Center, 2013)
Screen size: about 370,000 compounds; about 1,100 (0.3%) were called active. Rule as the data show it: active = inhibition above about 13%; inactive = the rest. The entries come from a sample that favours actives as a whole.

What follows are compounds tested against Methyl-CpG-binding domain protein 2 (Homo sapiens) (UniProt Q9UBB5) (assay: inhibitors of MBD2 binding to methylated DNA, primary screen, biochemical, TR-FRET, DNA-binding domain, human (AID 686964)). Details: MBD2 binding to methylated oligonucleotide, at 4.4 µM, active compounds read high.
Sequence of Methyl-CpG-binding domain protein 2 (Homo sapiens) (Q9UBB5 whole entry, looked up, the tested form may be a part): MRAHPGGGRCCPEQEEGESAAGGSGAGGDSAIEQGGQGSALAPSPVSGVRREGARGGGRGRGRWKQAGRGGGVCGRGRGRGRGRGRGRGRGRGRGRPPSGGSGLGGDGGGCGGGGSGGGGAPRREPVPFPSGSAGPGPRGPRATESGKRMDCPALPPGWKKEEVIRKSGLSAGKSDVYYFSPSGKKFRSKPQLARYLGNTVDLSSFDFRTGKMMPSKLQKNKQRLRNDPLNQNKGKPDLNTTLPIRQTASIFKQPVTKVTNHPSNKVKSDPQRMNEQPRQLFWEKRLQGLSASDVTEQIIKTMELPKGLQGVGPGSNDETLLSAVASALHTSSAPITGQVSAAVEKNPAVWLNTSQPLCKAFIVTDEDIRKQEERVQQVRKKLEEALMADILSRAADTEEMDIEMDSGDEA

| Structure (SMILES) | inhibition |
| --- | --- |
| O=C(O)C1CSC(c2cccnc2)N1 (stereo not given) | -2.74% (inactive) |
| Cc1cc(/C=C2/C(=O)NC(=O)N(Cc3ccco3)C2=O)c(C)n1-c1ccc(C(=O)O)cc1 | 23.8% (active) |
| COC(=O)C1=C(c2ccccc2OCc2ccccc2)C[C@@H]2CC[C@H]1N2C(=O)NCc1ccc(OC)cc1 | -6.77% (inactive) |
| CC(C)c1ccc(-n2c(O)c(/C=N/N3CCOCC3)c(=O)[nH]c2=S)cc1 | -0.85% (inactive) |
| O=C(O)CCn1cc(C=C2C(=O)NC(=S)NC2=O)c(-c2cccc(Br)c2)n1 | 2.88% (inactive) |
| CC(C)(C)[C@]1(O)C[C@@H]2OC(=O)C[C@@]23C(=O)O[C@@H]2OC(=O)[C@H](O)[C@]213 | -1.05% (inactive) |
| CSc1ccc(C(=O)C2CCCN(Cc3ccn[nH]3)C2)cc1 (stereo not given) | -7.23% (inactive) |
| COc1cc2nc(N3CCN(C(=O)[C@@H]4CCCO4)CC3)nc(N)c2cc1OC | 2.48% (inactive) |
| CN(C)C(=O)Oc1cc(=O)n2c3c(cccc13)CCC2 | -1% (inactive) |
| Cc1ccccc1CCC[C@@H](CC1CCCCC1)CN(C)C(=O)Oc1ccccc1 | -0.69% (inactive) |
| COc1ccc(N2C(=O)/C(=C/c3ccco3)C(=O)NC2=S)cc1 | 32% (active) |
| Cc1ccnc(-n2c(C)cc(/C=C3\C(=O)NC(=S)N(C)C3=O)c2C)c1 | -7.85% (inactive) |
| CO[C@H]([C@H](C)/C=C/N(C)C=O)[C@@H](C)C(=O)CC[C@H](C)[C@H](O)[C@H](C)[C@H]1OC(=O)/C=C/C(C)=C/[C@H](O)[C@H](OC)C[C@@H]2C=CC[C@@H](C[C@H](OC)[C@@]3(CO3)[C@@H](OC)C[C@@H](OC)[C@@H]1C)O2 | 3.68% (inactive) |
| COP(=O)(Sc1ccccc1)C(Cc1ccccc1)NC(=O)OCc1ccccc1 (stereo not given) | 1.01% (inactive) |
| O=C1NC(=O)N(Cc2ccco2)C(=O)/C1=C\c1ccc(-c2ccc(F)cc2)o1 | 31.9% (active) |
